aSyn 5UTR act = Activators via SNCA 5'UTR binding, MLPCN; 300,000 compounds, 7.1% hits; alpha-synuclein 5'UTR reporter, activators screen; activity score, % (tested at 7.5 µM), hits read low; in the data active = activity score below about -60%
* = called active by the depositor. The list is a sample of the results.

SMILES	aSyn 5UTR act
CC1(C)CC(=O)c2sc(NC(=O)c3ccccc3)nc2C1	-78*
Cc1ccc(N=Nc2ccc(N)cc2C)c(S(N)(=O)=O)c1	-80*
C/C(CC(=O)Nc1cc(C)cc(C)c1)=N\NC(=O)c1ccccn1	-165*
COc1cc(C(=O)Nc2cc(-c3nc4cc(C)ccc4o3)ccc2C)cc(OC)c1OC	-129*
COc1ccc(/C=C2\SC(=S)N(CC3CCCO3)C2=O)cc1 (configuration not stated)	-89*
O=C(Nc1nnc(-c2ccccc2Cl)s1)c1ccccc1F	-173*
O=C(COc1ccc(Cl)cc1Cl)Nc1ccccc1F	-175*
COc1cc([N+](=O)[O-])ccc1NC(=S)Nc1cccc(C(=O)O)c1	-72*
COc1ccc(-c2csc(N(C)C(=O)c3ccco3)n2)cc1	-182*
O=C(CNc1ccccc1)Nc1ccc(F)cc1	-118*
O=C(/C=C/NCc1cccnc1)c1ccc(-c2ccccc2)cc1	-81*
CCCCOc1ccc(C(=O)Nc2cccc(C)n2)cc1	-68*
CC(C)(C)C(=O)N1CCc2cc(-c3csc(N)n3)ccc21	66
COC(=O)c1cc(C)ccc1OCc1ccc([N+](=O)[O-])cc1	-79*
CC1(C)COCN1S(=O)(=O)c1ccc(C(=O)Nc2nnc(-c3ccc(Cl)s3)o2)cc1	92
Cc1cccc(N/N=C/c2ccncc2)c1	-109*
Cc1ccc(-n2ncc3c(NNC(=O)c4ccco4)ncnc32)cc1Cl	-166*
O=C(CSc1n[nH]c(-c2ccccc2)n1)c1ccccc1	-84*
C=CCNc1oc(-c2ccc(OC)cc2)nc1C#N	-135*
O=C(CNCc1ccccc1Cl)Nc1ccc2c(c1)OCCO2	-117*
CC(=O)N1CCOc2ccc(S(=O)(=O)N3CCCCC3)cc21	-250*
CCCNC(=O)c1cccc(COc2ccccc2OC)c1	-107*
Clc1nnc(N/N=C/c2ccccc2)c2ccccc12	-268*
COc1cccc(-c2cc(C(=O)Nc3ccccc3SC)no2)c1	-141*
CCOC(=O)Cn1cncc1-c1ccc([N+](=O)[O-])cc1	-119*
SMILES	aSyn 5UTR act
Cc1ccc(CNC(=O)C2(S(=O)(=O)c3ccccc3)CC=CC2)cc1	-114*
COc1ccc2nc(NC(=O)CSc3nnc(C)s3)sc2c1	-78*
O=C(NCc1cccs1)c1cc(-c2ccccc2)on1	-112*
COc1cccc(/C=C/C(=O)c2ccc[nH]2)c1	-305*
Cc1ccc(/C(N)=N/OC(=O)c2ccc3ccccc3c2)cc1	-124*
Cc1cccc(NC(=O)Cn2nnc3ccccc32)c1	-104*
CC(=O)Nc1cccc(-c2cn3ccc(C)cc3n2)c1	-107*
CNC(=O)c1c(NC(=O)c2nc3ccccc3s2)sc2c1CCC2	-256*
CCOc1ccccc1NC(=O)n1ncc2c(C)cccc21	-68*
COc1ccc(NC2CC(=O)N(C(C)C)C2=O)cc1 (configuration not stated)	-150*
O=C(NC1CCCCC1)c1cc2ccccc2cc1O	-81*
O=C(CN1CCCC1)Nc1nnc(-c2cccs2)s1	-118*
CC1(C)Cc2nc3nc(SCC(=O)Nc4ccccc4)nc(N)c3cc2CO1	-68*
COc1ccc(CCNC(=O)c2ccc3c(c2)OCCO3)cc1	-135*
Cc1ccoc1C(=O)Nc1ccc(CC(=O)O)cc1	84
O=C(N/N=C/c1ccccc1F)c1csc2c1CCCC2	-235*
O=[N+]([O-])c1cc(Cl)cc(/C=N\Nc2ccccn2)c1O	90
O=C(CCc1nnc(Cc2cccc(C(F)(F)F)c2)o1)NCCc1ccccc1F	-71*
Cc1nc2c(oc3ccccc32)c(=O)o1	-84*
CCc1c(-c2ccccc2)nc2sc3c(c2c1N)CCCC3	-113*
CCC1=[N+](CC(=O)c2ccc(C)cc2)CCn2cccc21	-123*
O=C(Nc1ccc(Cl)cc1F)c1cccc2ccccc12	-63*
COc1ccc(N/C=C/C(=O)c2ccc(Cl)cc2)cc1	-105*
c1ccc(-c2nnsc2Sc2ccccn2)cc1	-91*
CC(/C=C/c1ccc(N(C)C)cc1)=N\N=C1\NC(=O)CC(C(=O)Nc2ccccc2)S1 (configuration not stated)	-73*
SMILES	aSyn 5UTR act
Cc1cccc(-n2nc3c(c2NC(=O)C2CC2)CS(=O)(=O)C3)c1C	-85*
Cc1cc2cc(CCNC(=O)c3cccs3)c(=O)[nH]c2cc1C	-149*
N#C/C(=C\c1ccc(OCc2ccc(C(=O)O)cc2)cc1)C(=O)N1CCOCC1	93
COC(=O)c1sccc1NC(=O)c1cc2c(s1)CCCC2	-133*
O=c1/c(=C\c2ccc(F)cc2)sc2n1CCCN=2	-201*
Cc1ccccc1Oc1cc(NC(=O)Cn2cnc([N+](=O)[O-])c2)cc([N+](=O)[O-])c1	-91*
COc1ccc(OCc2cc(C(=O)NCC(C)Oc3cccnc3)no2)c(Cl)c1 (configuration not stated)	-85*
O=c1/c(=C/c2ccccn2)sc2nc3ccccc3n12	-174*
COc1cc(NC(=O)c2c(OC)cccc2OC)ccc1NC(=O)c1cc2ccccc2o1	-205*
COc1cccc(/C=C2\CCC(C3CCCC3)C2=O)c1 (configuration not stated)	-99*
Fc1ccc(F)c(NC(=S)NCCc2ccccc2)c1	-93*
CCCNC(=O)c1ccc2c(=O)c(O)c(-c3ccc(F)cc3)[nH]c2c1	81
C/C(=N\NC(=S)Nc1ccc(F)cc1)c1ccc2c(c1)OCCO2	-80*
O=C(Nc1ccccc1)Nc1ccc2ncoc2c1	-119*
COc1nc(Nc2ccc(C(C)C)cc2)nc(OC)n1	-111*
Cc1cc(C)c2c(N)c(C(=O)Nc3cccc(C)c3C)sc2n1	-268*
O=C(CCC1CCCN(C(=O)c2ccc3c(c2)OCCO3)C1)NCc1ccccc1F (configuration not stated)	-66*
O=C(CCc1nnc(C2CCCCC2)o1)N1CCN(c2ccccc2F)CC1	-112*
CC1CCC(NC(=O)c2cc3c(=O)n(C)c4ccccc4c3n2C)CC1 (configuration not stated)	-98*
Cc1ccc(C(=O)Nc2ccc3ncccc3c2)cc1	84
Cc1csc(NC(=O)Nc2cccc(Cl)c2)n1	-203*
CN(C)c1ccc(-c2nn3c(-c4ccccc4Cl)nnc3s2)cc1	82
c1ccc(CSc2nccc(-c3ccco3)n2)cc1	-82*
CS(=O)c1nc(-c2ccc(Br)cc2)cc(-c2ccccc2)c1C#N (configuration not stated)	120
c1ccc(-c2nc(C3CCCCC3)no2)cc1	-204*
SMILES	aSyn 5UTR act
CCc1nnc(NC(=O)c2ccc(S(=O)(=O)N(C)Cc3ccccc3)cc2)o1	63
CC1=NN(c2ccccc2)C(=O)/C1=C/c1ccc[nH]1	-181*
CC1CCCCN1C(=O)c1cc(-c2ccc3c(c2)OCO3)on1 (configuration not stated)	-87*
CCOc1ccc(NC(=O)C2C3CC/C=C\CCC32)cc1 (configuration not stated)	-87*
O=[N+]([O-])c1cc(-c2cnc3ccccc3n2)ccc1Oc1ccc(F)cc1	-150*
O=C(NCC1CCCO1)c1c(O)c2c([nH]c1=O)CCCC2 (configuration not stated)	-112*
Clc1ccccc1N=C1NN=C(c2cccs2)CS1	-160*
CCOC(=O)c1cnn(-c2ccc(C(C)C)cc2)c1NC(=O)C1CCC1	-81*
O=C(CCCOc1ccccc1)Nc1nc2ccccc2[nH]1	-115*
Cn1nccc1C(=O)Nc1sc2c(c1C#N)CCCC2	-100*
O=C(Nc1ccc([N+](=O)[O-])cc1)c1ccccc1	-122*
CC(C)(C)c1ccc(-c2cc(C(=O)NNC(=O)Nc3ccccc3)c3ccccc3n2)cc1	-124*
CC1CN(C(=O)c2ccc(COc3ccc(C(C)C)cc3)o2)CC(C)O1 (configuration not stated)	-110*
O=C(Nc1cccc(Cl)c1)N1CCc2ccccc2C1	-185*
C/C(=N\NC(=O)c1ccccc1)c1ccccc1Br	-102*
Cc1cc2nc(-c3ccc(SCC(=O)Nc4ccc5c(c4)OCCO5)nc3)[nH]c2cc1C	-207*
CSc1nc(N)n2nc(-c3ccccc3)cc2n1	-119*
Cc1cc(C(=O)Cn2nnc3ccccc3c2=O)c(C)n1-c1ccccc1F	54
Nc1ccc(C#Cc2c(-c3ccsc3)oc3ccc(N4CCOCC4)cc23)cc1	-168*
COc1ccc(/C=C2\CCC(C3CCCC3)C2=O)cc1OC (configuration not stated)	-75*
CN(CC(=O)NCCc1ccccc1)Cc1ccco1	-81*
O=C(NC1CCCCCC1)c1c(O)c2ccccc2[nH]c1=O	-132*
Cc1ccc2c(c1)[nH]c1c(=O)n(Cc3ccco3)cnc12	-118*
